# Laboratory results from PubChem BioAssay.
# A number with no mark means an inactive call. For some of these results: Entries with a potency or affinity are not part of this list. Active and inactive are the calls of the source. Unless noted, the rule behind the calls is not given here.
# Key:
# [1] = antimalarial activity against Dd2 strain (AID 2302;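 active = growth inhibition above 50% at the single 2 µM test dose, taken to imply half-maximal potency below 2 µM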;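 note: 0% = DMSO untreated growth and 100% = chloroquine plus artemisinin killed control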); details: P. falciparum Dd2 in RBCs, LDH growth readout, 72 h; at 2 µM; hits give high values
# [2] = human hepatoma cell viability loss – ATP luminescence, cytotoxicity control for P. falciparum antimalarial project, primary screen (AID 2303;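 active = inhibition above 50%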;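 note: 0% = DMSO wells and 100% = digitonin-killed cells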); details: HepG2 viability, 24-48 h, at 10 µM, hits give high values
# [3] = molecular target: L-lactate dehydrogenase (Plasmodium falciparum (isolate CDC / Honduras)) (UniProt Q27743); assay: PfLDH activity inhibition – cell lysate, 3D7 strain, counter-screen for P. falciparum growth inhibition project (AID 2304);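 note: 0% = vehicle and 100% = reference inhibitor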; details: P. falciparum 3D7 crude extract, LDH APAD/NBT absorbance; at 2 µM; hits give high values
# [4] = inhibition of 3D7 malaria parasite growth – strain 3D7 (AID 2306);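 note: 0% = DMSO wells and 100% = chloroquine plus artemisinin control wells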; details: P. falciparum 3D7 erythrocytic growth, LDH absorbance, 72 h; at 2 µM; hits give high values
# [5] = molecular target: Calcium-dependent protein kinase 1 (Plasmodium falciparum (isolate 3D7)) (UniProt P62344); assay: PfCDPK1 kinase inhibitors, biochemical, TCAMS library (AID 1159585; cut-off not given, nearly all actives have IC50 up to about 0.98 µM;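 note: inhibitors leave more ATP so luminescence rises with inhibition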); details: recombinant PfCDPK1, Kinase-Glo ATP depletion luminescence
# [6] = molecular target: Plasmodium falciparum protein kinase 6 (PK6, PF3D7_1337100) (UniProt Q8IDW1); assay: PfPK6 kinase inhibitors, biochemical, TCAMS library (AID 1159586); details: recombinant PfPK6, Kinase-Glo ATP depletion luminescence
# [7] = molecular target: Protein kinase 7 (PK7), Plasmodium falciparum 3D7 (PF3D7_0213400) (UniProt Q7YTF7); assay: inhibition of Plasmodium PK7 catalytic activity – biochemical, TCAMS antimalarial set, Kinase-Glo luminescence (AID 1159587); details: recombinant PfPK7, Kinase-Glo ATP depletion luminescence
# [8] = molecular target: Calcium-dependent protein kinase 4 (Plasmodium falciparum (isolate 3D7)) (UniProt Q8IBS5); assay: PfCDPK4 kinase inhibitors, biochemical, TCAMS library (AID 1159588; cut-off not given, nearly all actives have IC50 up to about 0.91 µM); details: recombinant PfCDPK4, Kinase-Glo ATP depletion luminescence
# Calcium-dependent protein kinase 4 (Plasmodium falciparum (isolate 3D7)), sequence (Q8IBS5 whole entry, looked up): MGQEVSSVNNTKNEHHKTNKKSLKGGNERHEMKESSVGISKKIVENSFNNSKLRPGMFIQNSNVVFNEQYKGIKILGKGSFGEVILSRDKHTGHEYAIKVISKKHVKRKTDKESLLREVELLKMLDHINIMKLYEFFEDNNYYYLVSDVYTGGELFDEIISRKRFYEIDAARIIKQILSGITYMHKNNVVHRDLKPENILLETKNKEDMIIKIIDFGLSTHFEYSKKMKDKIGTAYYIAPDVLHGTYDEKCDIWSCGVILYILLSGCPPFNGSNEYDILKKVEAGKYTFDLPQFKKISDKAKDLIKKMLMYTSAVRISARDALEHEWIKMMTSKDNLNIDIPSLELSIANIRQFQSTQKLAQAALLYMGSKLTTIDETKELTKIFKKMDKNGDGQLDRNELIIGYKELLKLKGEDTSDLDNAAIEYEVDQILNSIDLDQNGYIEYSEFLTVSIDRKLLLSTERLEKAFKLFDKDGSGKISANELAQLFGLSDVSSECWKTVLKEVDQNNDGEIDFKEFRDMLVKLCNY
# Plasmodium falciparum protein kinase 6 (PK6, PF3D7_1337100), sequence (Q8IDW1 1-305): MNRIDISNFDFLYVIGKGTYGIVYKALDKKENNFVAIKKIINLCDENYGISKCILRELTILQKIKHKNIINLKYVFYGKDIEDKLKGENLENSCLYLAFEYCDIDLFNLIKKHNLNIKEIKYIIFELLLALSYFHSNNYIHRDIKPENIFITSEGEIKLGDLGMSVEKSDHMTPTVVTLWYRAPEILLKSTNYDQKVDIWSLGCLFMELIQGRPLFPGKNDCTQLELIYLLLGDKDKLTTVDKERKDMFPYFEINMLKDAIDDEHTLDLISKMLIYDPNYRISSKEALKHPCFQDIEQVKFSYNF
# Calcium-dependent protein kinase 1 (Plasmodium falciparum (isolate 3D7)), sequence (P62344 whole entry, looked up): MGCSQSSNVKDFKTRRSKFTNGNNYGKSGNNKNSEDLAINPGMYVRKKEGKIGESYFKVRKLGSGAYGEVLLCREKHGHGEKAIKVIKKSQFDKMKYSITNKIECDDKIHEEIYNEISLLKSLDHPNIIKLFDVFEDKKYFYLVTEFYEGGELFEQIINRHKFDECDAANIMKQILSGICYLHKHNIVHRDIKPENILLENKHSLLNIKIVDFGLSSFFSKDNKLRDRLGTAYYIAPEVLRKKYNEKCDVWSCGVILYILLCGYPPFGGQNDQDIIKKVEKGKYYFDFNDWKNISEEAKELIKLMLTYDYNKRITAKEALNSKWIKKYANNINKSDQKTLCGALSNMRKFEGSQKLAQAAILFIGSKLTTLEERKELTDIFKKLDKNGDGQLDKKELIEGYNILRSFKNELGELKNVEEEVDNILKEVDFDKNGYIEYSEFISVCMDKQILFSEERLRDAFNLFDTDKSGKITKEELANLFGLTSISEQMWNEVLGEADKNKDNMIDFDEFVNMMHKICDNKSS
# Protein kinase 7 (PK7), Plasmodium falciparum 3D7 (PF3D7_0213400), sequence (Q7YTF7 1-343): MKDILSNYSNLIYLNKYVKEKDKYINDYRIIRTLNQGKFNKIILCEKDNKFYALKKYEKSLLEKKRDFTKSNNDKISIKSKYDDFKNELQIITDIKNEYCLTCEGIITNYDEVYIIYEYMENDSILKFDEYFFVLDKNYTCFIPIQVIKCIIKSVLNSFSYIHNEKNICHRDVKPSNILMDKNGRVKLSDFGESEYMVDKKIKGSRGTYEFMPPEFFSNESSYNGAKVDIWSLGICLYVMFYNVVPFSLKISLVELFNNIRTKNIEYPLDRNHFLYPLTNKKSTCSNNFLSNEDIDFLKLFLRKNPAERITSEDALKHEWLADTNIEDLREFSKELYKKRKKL
# L-lactate dehydrogenase (Plasmodium falciparum (isolate CDC / Honduras)), sequence (Q27743 whole entry, looked up): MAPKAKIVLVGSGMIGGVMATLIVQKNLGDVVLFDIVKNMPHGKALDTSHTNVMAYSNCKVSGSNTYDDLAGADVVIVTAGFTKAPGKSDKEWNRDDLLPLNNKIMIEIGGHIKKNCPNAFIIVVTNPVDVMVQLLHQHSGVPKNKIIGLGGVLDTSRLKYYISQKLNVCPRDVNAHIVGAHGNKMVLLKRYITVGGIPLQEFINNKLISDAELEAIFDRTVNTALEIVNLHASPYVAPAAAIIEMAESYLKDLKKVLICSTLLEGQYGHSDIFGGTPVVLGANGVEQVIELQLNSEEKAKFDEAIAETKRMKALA
SMILES,growth inhibition [1],inhibition [2],inhibition [3],growth inhibition [4],outcome [5],outcome [6],outcome [7],outcome [8]
CC(C)(C)c1cc(C(=O)N2CCC(c3ccccn3)CC2)n(Cc2ccccc2)n1,90% (active),3%,-3%,96% (active),inactive,inactive,inactive,inactive
CC(C)(C)c1ccc(-c2cc(C(=O)N[C@@H](CO)C(=O)O)on2)cc1 (tested in a mixture with another compound),-2%,1%,-1%,87% (active),inactive,inactive,inactive,inactive
Cc1ccc(Cn2nc(Cl)c(N3CCCNCC3)cc2=O)cc1NC(=O)Nc1ccc(-c2ccccc2)cc1,55% (active),90% (active),-1%,101% (active),inactive,inactive,inactive,inactive
O=C(Nc1cccc(N2CCC(NCCCc3ccncc3)CC2)c1)c1cccc(C(F)(F)F)c1,50% (active),11%,4%,96% (active),inactive,inactive,inactive,inactive
O=C(CC1CCCCC1)NCC(NCCCNc1cc(=O)c2ccccc2[nH]1)c1cc(Br)cc(Br)c1 (stereo not given),52% (active),8%,0%,95% (active),inactive,inactive,inactive,inactive
CN1CCN(CCCN(Cc2ccc(-c3cccc(CNCc4ccc5c(c4)OCO5)c3)cc2)C(=O)NC2CCCCC2)CC1,92% (active),31%,4%,95% (active),inactive,inactive,inactive,inactive
COc1cc2nc(NCCc3ccccc3)nc(NCc3ccc(C#N)cc3)c2cc1OC,100% (active),52% (active),0%,100% (active),inactive,inactive,inactive,inactive
CN1CCN(c2ccnc3ccc(NC(=O)Cc4ccc(-c5ccncc5)c5ccccc45)cc23)CC1,101% (active),32%,3%,103% (active),inactive,inactive,inactive,inactive
COc1ccc2nccc([C@@H](O)CN3CCC(NCc4ccc5scnc5c4)CC3)c2c1,93% (active),17%,-1%,101% (active),inactive,inactive,inactive,inactive
Cc1cc(N(C)CCCN2CCCCC2)nc(Nc2ccc(Cl)cc2)n1,82% (active),7%,-3%,101% (active),inactive,inactive,inactive,inactive
CCCC(C(=O)OCCNC)(c1ccccc1)c1ccccc1,96% (active),7%,7%,98% (active),inactive,inactive,inactive,inactive
COc1ccc(-c2c(C(F)(F)F)nn(C)c2NC(=O)Nc2ccc(F)cc2F)cc1,99% (active),8%,-4%,101% (active),inactive,inactive,inactive,inactive
O=C(Nc1ccc(C(=O)Nc2cccc(C3=NCCN3)c2)cc1)Nc1ccc(C2=NCCN2)cc1,98% (active),-16%,-4%,96% (active),inactive,inactive,inactive,inactive
CC(C)c1ccc(CN(C)CCCCNC(=O)c2ccc(NC(=O)c3ccc(Cl)cc3)cc2)cc1,0%,17%,0%,92% (active),inactive,inactive,inactive,inactive
COc1cc(Cc2cnc(N)nc2N)cc(OC)c1OCCCCC(=O)O,-1%,-4%,-4%,88% (active),inactive,inactive,inactive,inactive
O=C(Nc1ccc(Cl)cn1)c1sc2ccccc2c1O,18%,2%,-3%,99% (active),inactive,inactive,inactive,inactive
CN(C(=O)c1snnc1-c1ccccc1)C1CCN(CCCCCNC(=O)/C=C/c2ccc(Cl)c(Cl)c2)CC1,58% (active),44%,4%,96% (active),inactive,inactive,inactive,inactive
COc1ccc2nccc([C@@H](O)CN3CCC(NCc4cc5ccc(C#N)cc5[nH]4)CC3)c2c1,39%,31%,0%,100% (active),inactive,inactive,inactive,inactive
COc1ccc(Cc2nc(N=C(N)Nc3ccccc3)ccc2OC)cc1,68% (active),40%,2%,93% (active),inactive,inactive,inactive,inactive
Cc1ccnc2nc(C(=O)Nc3cc(Cl)ccc3N3CCOCC3)nn12,63% (active),-4%,-1%,84% (active),inactive,inactive,inactive,inactive
